27 molecules from PubChem BioAssay AID2006 (Sanford-Burnham Center for Chemical Genomics, 2009) can be followed below.

The term inhibition denotes the change of the read-out against control, counted positive when it falls.

This assay concerns the target SUMO-conjugating enzyme UBC9 (Homo sapiens) (UniProt P63279). The assay can be described thus: blockers of SAE1/SAE2–UBC9 SUMO transfer – biochemical, HTRF, uHTS, primary screen (AID 2006). Conditions: HTRF SUMOylation assay, SAE1/SAE2 + UBC9, in vitro, at 35 µM, stronger effect = higher value. (In general: TR-FRET usually uses a lanthanide donor and a delayed reading to cut background.)

In all, about 290,000 compounds went through this assay and about 1,000 (0.34%) were called active. The sample holds actives, similar compounds and a random draw of the others, so the mix is not that of the screen. Rule as the data show it: active = inhibition above about 50% (passing the limit was not always enough); inconclusive = no clear call, values can overlap the other calls.

Chain of SUMO-conjugating enzyme UBC9 (Homo sapiens) (P63279 whole entry, looked up): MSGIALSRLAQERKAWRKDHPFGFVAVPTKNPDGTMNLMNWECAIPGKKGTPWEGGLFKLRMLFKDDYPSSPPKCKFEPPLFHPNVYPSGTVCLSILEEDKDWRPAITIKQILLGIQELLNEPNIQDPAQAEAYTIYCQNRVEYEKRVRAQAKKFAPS

Turning to `CCOC(=O)N1CC=C2C(C#N)=C(N)C(C#N)(C#N)[C@H](c3cccs3)[C@H]2C1`, the inhibition was -13.8% (inactive).

In the case of `CCOC(=O)C1CCN(S(=O)(=O)c2ccc3c(c2)N(C)C(=O)CC(=O)N3C)CC1`, the inhibition was 10.1% (inactive).

For the molecule `CC(C)=CCCC(C)CN1CCC(n2nccc2NC(=O)c2ccccc2)CC1` (stereo not drawn), the inhibition is 7% (inactive).

For `Cc1c(-c2cccc(Cl)c2)nc2ccccc2c1C(=O)OCC(=O)N(C)C1CCS(=O)(=O)C1` (stereo not drawn), the inhibition was 0.4% (inactive).

In the case of `Cn1c(-c2ccco2)nc2cc3ccccc3cc21`, the inhibition is 44.7% (inactive).

In the case of `COc1ccc(CN2CCOC2=O)cc1OC`, the inhibition was -0.8% (inactive).

With `COCCNC(=O)Nc1ccc2nc(-c3ccco3)c(-c3ccco3)nc2c1`, the inhibition is 95.3% (active). Moreover, the inhibition (average of repeat tests) is 62.6%.

As to `COc1ccc2c(C)c(CCC(=O)NC3CC3)c(=O)oc2c1C`, the inhibition was 15.9% (inactive).

With `CCc1nn(CCCC(=O)NCc2ccc(C)cc2)c(=O)c2cc3occc3n12`, the inhibition was -4.3% (inactive).

For `O=C(Nc1ccc(S(=O)(=O)Nc2nccs2)cc1)c1cc(-c2ccncc2)nc2ccccc12`, the inhibition was 50% (active).

Consider `COc1cc(C2C(C(=O)Nc3ccc(F)cc3)=C(C)Nc3nc(CCCO)nn32)cc(OC)c1OC` (stereo not drawn), for which the inhibition was 11.3% (inactive).

For `CCc1ccc(C(=O)NC(=S)Nc2ccccc2N2CCOCC2)cc1`, the inhibition is -0.7% (inactive).

For the molecule `Cc1ccc(NC(=O)CN2CCc3ccccc3C2)cc1C`, the inhibition was -5.2% (inactive).

For `NS(=O)(=O)c1ccc(CNC(=O)c2cccc(Oc3ccccc3)c2)cc1`, the inhibition is -2.7% (inactive).

Take `CCN(CC)CCCNC(=S)N(CCO)Cc1cc2cc3c(cc2[nH]c1=O)OCO3`: the inhibition is 18.4% (inactive).

In the case of `CC(C)c1nnc(NC(=O)CCC(=O)N2CCN(c3cccc(Cl)c3)CC2)s1`, the inhibition is 1.4% (inactive).

Turning to `COC(=O)c1ccc(CNC(=O)c2ccc3oc(C(C)C)nc3c2)cc1`, the inhibition is 9.1% (inactive).

For the molecule `CC(=O)NCC(=O)N1CCC(n2nccc2NC(=O)CCCc2ccccc2)CC1`, the inhibition is -2.9% (inactive).

Regarding `CC(C)[C@H](NC(=O)OCc1ccccc1)C(=O)OCc1ccccc1`, the inhibition was -16.4% (inactive).

In the case of `c1coc(-c2nc3nc4ccccc4n3nc2-c2ccco2)c1`, the inhibition was 90.5% (active).

With `O=C(N/C(=C/c1ccc(Cl)cc1)C(=O)N1CCCCC1)c1ccco1`, the inhibition was 22% (inactive).

Regarding `CC(O)c1ccc(OCCN(C)c2ccccn2)cc1` (stereo not drawn), the inhibition was 20.8% (inactive).

In the case of `O=C(Nc1ccc(S(=O)(=O)Nc2nccs2)cc1)c1cc(=O)[nH]c2ccccc12`, the inhibition is 30.5% (inactive).

Take `CCc1nnc(NC(=O)/C=C/c2ccc(C)o2)s1`: the inhibition was 7.9% (inactive).

As to `CCOc1ccc(C2/C(=C(/O)c3ccc4c(c3)CC(C)O4)C(=O)C(=O)N2CCCn2ccnc2)cc1` (stereo not drawn), the inhibition is -13.9% (inactive).

Turning to `COc1ccc(N2CCN(C3CCCCC3NS(=O)(=O)c3ccccc3)CC2)cc1` (stereo not drawn), the inhibition was -12.9% (inactive).

For the molecule `Cc1cc(OC(C)C(=O)NC2CC(C)(C)NC(C)(C)C2)c2c(C)cc(=O)oc2c1` (stereo not drawn), the inhibition is 33.5% (inactive).
